# According to PubChem BioAssay (Tox21):
# Several values for one entry are separate records, joined by “and”; a condition that tells them apart may be missing. Identical values can stand only once. Inconclusive results are not listed. Activity calls are given as the source filed them. Unless noted, the call rests on the fitted dose curve; in most records, active means well fitted cell-killing curve with a large enough effect in the repeat runs; inconclusive means weak or mixed curves, or effect the other way; inactive means flat fitted curve, though single readings scatter.
# Biological target: Estrogen receptor beta (Homo sapiens) (UniProt Q92731)
# Assay: qHTS assay to identify small molecule antagonists of the estrogen receptor beta (ER-beta) signaling pathway (AID 1259378; active means well fitted inhibition curve with a large enough effect in the signal ratio in the repeat runs, not every such curve was filed as active; the % refers to the signal ratio)
# Conditions: ER-beta-UAS-bla HEK293T, beta-lactamase FRET ratio, 16 h; series mostly up to 92.4 µM; activity, negative = inhibition: at the top concentration
# Method in brief: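 ER-beta-UAS-bla HEK293T cells in 2% charcoal-stripped FBS medium treated with compound plus 1nM final 17-beta-estradiol for 16 hr at 37C. Beta-lactamase reporter read by FRET substrate fluorescence after 2 hours at room temperature.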
# On the % scale 0 is the no-effect control and ±100 the full control effect; potency means the concentration at half of the fitted maximal effect.
# Sequence of Estrogen receptor beta (Homo sapiens) (Q92731 whole entry, looked up): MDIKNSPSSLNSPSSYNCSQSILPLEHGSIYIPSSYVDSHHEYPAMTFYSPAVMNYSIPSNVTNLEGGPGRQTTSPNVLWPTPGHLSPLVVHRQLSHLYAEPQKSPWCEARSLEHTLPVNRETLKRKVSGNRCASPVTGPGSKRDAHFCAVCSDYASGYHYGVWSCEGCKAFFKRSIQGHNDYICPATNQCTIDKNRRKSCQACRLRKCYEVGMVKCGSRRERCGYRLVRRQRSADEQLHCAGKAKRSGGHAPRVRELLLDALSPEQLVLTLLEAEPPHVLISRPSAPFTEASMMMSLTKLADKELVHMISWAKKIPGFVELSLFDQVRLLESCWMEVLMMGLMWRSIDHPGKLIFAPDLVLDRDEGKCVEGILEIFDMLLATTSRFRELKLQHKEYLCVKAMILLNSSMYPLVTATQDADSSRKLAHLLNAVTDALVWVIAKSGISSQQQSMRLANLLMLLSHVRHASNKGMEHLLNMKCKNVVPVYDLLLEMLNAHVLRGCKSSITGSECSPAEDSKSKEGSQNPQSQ
SMILES,Potency,"activity, negative = inhibition"
Oc1cc(Cl)c(Cl)c(Cl)c1,14.6 µM (active),
NNC(=O)c1ccccc1,,18.8% (inactive)
ClCCN1CCOCC1,,-1.74% (inactive)
Cc1cc(C)cc(OP(=O)(Oc2cc(C)cc(C)c2)Oc2cc(C)cc(C)c2)c1,,0.158% (inactive)
CC1(c2ccc(Oc3ccccc3)cc2)OC(=O)N(Nc2ccccc2)C1=O (stereo unspecified),10.9 µM (active),
O=C1NCN(c2ccccc2)C12CCN(CC1COc3ccccc3O1)CC2 (stereo unspecified),,-0.711% [at 42.5 µM] (inactive)
COc1ccc(OC)c(C=O)c1,,-7.05% (inactive)
CCCN(CC)CC1COC2(CCC(C(C)(C)C)CC2)O1 (stereo unspecified),,1.05% (inactive)
O=C(CCl)Nc1ccccc1,27.3 µM (active),
COc1cccc(C(=O)CCN[C@@H](C)[C@H](O)c2ccccc2)c1,,-4.1% [at 42.5 µM] (inactive)
CC1(C)[C@H](C(=O)O[C@H](C#N)c2cccc(Oc3ccccc3)c2)[C@@H]1/C=C(\Cl)C(F)(F)F,inactive,
Clc1ccc(C(c2ccccc2Cl)C(Cl)(Cl)Cl)cc1 (stereo unspecified),6.15 µM (active) and 8.02 µM (active),
CC(C)CCCCCOC(=O)c1ccccc1C(=O)OCCCCCC(C)C,,-3.06% (inactive)
CCc1ccccc1C,,2.8% (inactive)
Brc1c(Br)c(Br)c(Oc2c(Br)c(Br)c(Br)c(Br)c2Br)c(Br)c1Br,,-4.25% [at 19 µM] (inactive)
OC(c1ccc(Cl)cc1)(c1ccc(Cl)cc1)C(Cl)(Cl)Cl,,-16.9% (inactive)
Clc1ccc(C(Cl)(Cl)Cl)c(Cl)c1,,-4.91% (inactive)
CCCOCC(=Nc1ccc(Cl)cc1C(F)(F)F)n1ccnc1,17.2 µM (active),
O=C(Nc1ccc2[nH]ccc2c1)c1cc2cc(F)ccc2n1Cc1cccc(F)c1,17.2 µM (active),
Clc1ccc(-c2ccccc2)cc1,,9.02% (inactive)
C[As+](C)(C)CC(=O)[O-],,-3.08% (inactive)
CCc1cc(C)cc(CC)c1-c1c(OC(=O)C(C)(C)C)n2n(c1=O)CCOCC2,,-9.35% (inactive)
CCCCCCCCCCCCCN1CC(C)OC(C)C1 (stereo unspecified),,1.5% (inactive)
CCc1nn(C)c(C(=O)NCc2ccc(C(C)(C)C)cc2)c1Cl,24.3 µM (active),
ClC(Cl)=C(Cl)Cl,,-22.2% (inactive)
c1ccc(Nc2ccc3ccccc3c2)cc1,54.2 µM (active) and 48.6 µM (active),
c1ccc2c(c1)OCC(C1=NCCN1)O2 (stereo unspecified),11.9 µM (active),
CCCCCCCCCCCCCCC(Br)C(=O)O (stereo unspecified),,-22.2% (inactive)
CCC(C)c1cc(C(C)(C)C)cc(-n2nc3ccccc3n2)c1O (stereo unspecified),,-5.09% [at 42.5 µM] (inactive)
CC(C)[C@H](C(=O)OC(C#N)c1cccc(Oc2ccccc2)c1)c1ccc(OC(F)F)cc1 (stereo partly specified),,10.5% (inactive)

# Tested on: not listed separately
# Assay: qHTS assay to identify small molecule agonists of the androgen receptor (AR) signaling pathway in the presence of an antagonist - cell viability counter screen (AID 1259379); further: nearly all actives have a fitted effect of over 25% in size;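 on activity change, negative = cytotoxicity: MDA-kb2 human breast cancer cells carrying an MMTV luciferase reporter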
# Conditions: MDA-kb2 viability, CellTiter-Fluor, 16 h; series mostly up to 92.4 µM; activity change, negative = cytotoxicity: at the top concentration
# Method in brief: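 MDA-kb2 cells (MMTV-luciferase, AR/GR), 3,000/well, 5 h attachment, then 3.0 µM nilutamide (final) and compounds at 15 concentrations. Viability by CellTiter-Fluor fluorescence after 16 h at 37 °C, 0% CO2, in the reporter wells.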
SMILES,"activity change, negative = cytotoxicity",Potency
NNC(=O)c1ccccc1,-3.85% (inactive),
ClCCN1CCOCC1,0.515% (inactive),
Cc1cc(C)cc(OP(=O)(Oc2cc(C)cc(C)c2)Oc2cc(C)cc(C)c2)c1,5.42% (inactive),
CC1(c2ccc(Oc3ccccc3)cc2)OC(=O)N(Nc2ccccc2)C1=O (stereo unspecified),,24.5 µM (active)
COc1ccc(OC)c(C=O)c1,-2.03% (inactive),
CCCN(CC)CC1COC2(CCC(C(C)(C)C)CC2)O1 (stereo unspecified),-8.54% (inactive),
C[C@]12CC[C@@H]3c4ccc(OC(=O)N(CCCl)CCCl)cc4CC[C@H]3[C@@H]1CC[C@@H]2O,2.45% [at 42.5 µM] (inactive),
C=CC(=O)N(C)C,0.183% (inactive),
O=C(CCl)Nc1ccccc1,,61.1 µM (active)
CC1(C)[C@H](C(=O)O[C@H](C#N)c2cccc(Oc3ccccc3)c2)[C@@H]1/C=C(\Cl)C(F)(F)F,,inactive
Clc1ccc(C(c2ccccc2Cl)C(Cl)(Cl)Cl)cc1 (stereo unspecified),-4.34% [at 42.5 µM] (inactive),
CCC(C)c1cc([N+](=O)[O-])cc([N+](=O)[O-])c1OC(=O)C=C(C)C (stereo unspecified),,54.5 µM (active)
CC(C)CCCCCOC(=O)c1ccccc1C(=O)OCCCCCC(C)C,-0.494% (inactive),
CCc1ccccc1C,-1.62% (inactive),
Oc1ccc(C(c2ccc(O)cc2)(C(F)(F)F)C(F)(F)F)cc1,-8.22% (inactive),
Brc1c(Br)c(Br)c(Oc2c(Br)c(Br)c(Br)c(Br)c2Br)c(Br)c1Br,4.12% [at 19 µM] (inactive),

SMILES,"activity change, negative = cytotoxicity",Potency
Clc1ccc(C(Cl)(Cl)Cl)c(Cl)c1,-6.95% (inactive),
Clc1ccc(-c2ccccc2)cc1,-2.09% (inactive),
C[As+](C)(C)CC(=O)[O-],0.129% (inactive),
O=C(CCCN1CCC2(CC1)C(=O)NCN2c1ccccc1)c1ccc(F)cc1,-12.2% [at 42.5 µM] (inactive),
CCSC(C)CC1CC(=O)C(/C(CC)=N/OC/C=C/Cl)=C(O)C1 (stereo unspecified),3.24% [at 42.5 µM] (inactive),
CCCCCCCCCCCCCN1CC(C)OC(C)C1 (stereo unspecified),-2.47% (inactive),
CCc1nn(C)c(C(=O)NCc2ccc(C(C)(C)C)cc2)c1Cl,,0.306 µM (active)
CN(C)CCc1c[nH]c2ccc(O)cc12,-1.87% (inactive),
ClC(Cl)=C(Cl)Cl,1.47% (inactive),
c1ccc(Nc2ccc3ccccc3c2)cc1,,inactive
O=C(CBr)c1ccc(O)cc1,3.88% (inactive),
c1ccc2c(c1)OCC(C1=NCCN1)O2 (stereo unspecified),-10.3% [at 42.5 µM] (inactive),
CCCCCCCCCCCCCCC(Br)C(=O)O (stereo unspecified),-13.3% (inactive),
CCC(C)c1cc(C(C)(C)C)cc(-n2nc3ccccc3n2)c1O (stereo unspecified),-2.2% [at 42.5 µM] (inactive),
CC(C)[C@H](C(=O)OC(C#N)c1cccc(Oc2ccccc2)c1)c1ccc(OC(F)F)cc1 (stereo partly specified),-2.15% (inactive),
